Screening results deposited in PubChem by National Center for Advancing Translational Sciences (NCATS).
Most compounds without a hit are left out; they make up all but 6% or so of the library.
Tau fibril ThT: tau fibrillization inhibition (ThT binding) | P10636 | Potency, µM (highest dose often 57.4 µM), for the others: top-dose activity, negative = inhibition, actives largely listed as inhibitors | recombinant tau K18 P301L, heparin-induced fibrillization, ThT fluorescence | actives 2.1% (n = 270,000); further: nearly all actives have a fitted effect of over 55% in size
Target sequence (P10636 561-689 P618L limits assumed): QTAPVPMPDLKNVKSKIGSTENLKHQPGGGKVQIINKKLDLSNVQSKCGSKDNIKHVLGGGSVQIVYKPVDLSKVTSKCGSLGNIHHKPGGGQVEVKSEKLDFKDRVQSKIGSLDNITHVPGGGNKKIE
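Tau K18 P301L fragment (15 uM unlabeled plus 0.24 uM Alexa 594-labeled) in 100 mM sodium acetate pH 7 with compound, fibrillization induced by 20 uM heparin for 6 hr at 37 C. Thioflavin T (30 uM) added, fluorescence read after 1 hr (ex 450, em 510 nm).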
VDR inhibitor: blocks the human vitamin D receptor | actives 0.93% (n = 400,000) | Potency, µM, inactives show max response, negative = inhibition, actives largely listed as inhibitors | VDR-SRC2-3 peptide fluorescence polarization, 2 h | P11473
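VDR–SRC2-3 interaction, FP format. Cmpds 23 nl via pintool, brief spin, 2 h ambient incubation.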
Sfp PPTase inh: blocks B. subtilis Sfp PPTase activity; actives 3.5% (n = 310,000); Q9F4F7; Biochemical Sfp PPTase activity, qHTS; Potency, µM, for inactives: largest response in the series, negative = inhibition, hits mostly inhibitors;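 further: the enzyme is Sfp with the accession as filed and its product quenches rhodamine fluorescence; 0% = enzyme reaction without inhibitor and -100% = no enzyme wells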
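Step 1, compound plus 15 nM Sfp-PPTase, 15 min, room temperature. Step 2, add rhodamine-CoA (5 uM) and BHQ-2-YbbR (12.5 uM). Step 3, read 525/598 nm fluorescence at 0 and 30 min.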
PLK1 PBD block: blocks phosphopeptide binding to human PLK1 polo-box domain; actives 2.8% (n = 360,000); Plk1 PBD binding of FITC phosphopeptide, fluorescence polarization; Potency, µM, for inactives: max response, negative = inhibition, actives largely listed as inhibitors; P53350; AID 720504; further: series mostly up to about 57 µM; nearly all actives have a fitted effect of over 65% in size
Tau fluor cs: counter-screen for tau fibril formation inhibitors; Potency, µM (titrated, usually from 57.7 µM), for inactives: at the highest dose activity change, negative = decrease; tau K18 P301L (four-repeat tau fragment) Alexa594 fluorescence, heparin fibrillization; actives 0.93% (n = 280,000); AID 1463; further: nearly all actives have a fitted effect of over 55% in size
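Human K18 P301L tau (15 uM unlabeled plus 0.24 uM Alexa 594-labeled, final) in 100 mM sodium acetate pH 7 was mixed with compound and 20 uM heparin and incubated 6 hr at 37 C.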
Tau FP inhib: inhibitors of human tau fibril formation | K18 P301L tau heparin fibrillization, Alexa594 FP, 6 h | Potency, µM (top dose mostly 57.7 µM), without a hit: at the highest dose activity, negative = inhibition, most hits filed as inhibitors | actives 0.39% (n = 280,000) | AID 1468; further: nearly all actives have a fitted effect of over 55% in size
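Human tau K18 […] P301L fragment, 15 uM unlabeled plus 0.24 uM Alexa 594-labeled tau (final), with compound and 20 uM heparin in 100 mM sodium acetate pH 7; 6 hr at 37 C, then Alexa 594 FP read.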
Active calls of the source: *; [ ] = dose if it differs, or a comment. The call rests on the fitted dose curve; in most records, active means well fitted curve in the direction sought with a large enough effect; inconclusive means small, poorly fitted or top-dose-only effect, or another doubt; inactive means no such curve, though single readings can be large; an effect the other way counts as inactive or inconclusive. Unless noted, on the % scale 0 is the no-effect control and ±100 the full control effect; potency means the concentration at half of the fitted maximal effect.

For Nc1c(C(=O)NCc2ccc3c(c2)OCO3)c2nc3ccccc3nc2n1CCCN1CCOCC1 the results were Tau fibril ThT inconclusive, VDR inhibitor -3%, Sfp PPTase inh inconclusive, PLK1 PBD block -2%, Tau fluor cs inconclusive and Tau FP inhib 3%.
Screening CC1CC(Nc2cccc(O)c2)=CC(=O)O1 (stereo not given) returned Tau fibril ThT -13%, VDR inhibitor 28%, Sfp PPTase inh 18%, PLK1 PBD block -6%, Tau fluor cs -7% and Tau FP inhib -2%.
Screening CSc1ccccc1NC(=O)c1noc2c1CCC2 returned Tau fibril ThT inconclusive, VDR inhibitor -16%, Sfp PPTase inh 20µM*, PLK1 PBD block inconclusive, Tau fluor cs -28% and Tau FP inhib 12%.
Screening CCOc1ccc(C(=O)N(Cc2ccc(C(C)C)cc2)Cc2ccco2)cc1 returned Tau fibril ThT inconclusive, VDR inhibitor -3%, Tau fluor cs -11% and Tau FP inhib 1%.
CSc1cccc(Nc2cc(C(=O)NC3CCCCC3)c3ccccc3n2)c1 was read as Tau fibril ThT 2%, VDR inhibitor -6%, Tau fluor cs inconclusive and Tau FP inhib -4%.
COc1cccc(N2CCN(S(=O)(=O)c3ccc4c(c3)N(C(C)=O)CCO4)CC2)c1 was read as VDR inhibitor -4%, Sfp PPTase inh 13% and PLK1 PBD block -13%.
For COC(=O)[C@@]1(Cc2ccccc2)[C@H]2c3cc(C(=O)N(C)C)n(Cc4ccsc4Br)c3C[C@H]2CN1C(=O)c1ccccc1 the results were Tau fibril ThT inconclusive, Sfp PPTase inh -7%, Tau fluor cs -11% and Tau FP inhib -4%.
`Cc1ccc(CNC(=O)CSCc2cccc(F)c2)cc1` gave Tau fibril ThT 7%, VDR inhibitor inconclusive, Sfp PPTase inh 12%, PLK1 PBD block 21µM*, Tau fluor cs -3% and Tau FP inhib 2%.
`C[C@@H]1CN([C@H](C)CO)C(=O)CCCn2nncc2CO[C@@H]1CN(C)C(=O)Nc1ccc(N2CCCCC2)cc1` gave PLK1 PBD block -9%.
For CC1CC2C3CCC4=CC(=O)C=C[C@]4(C)[C@@]3(Cl)C(O)C[C@]2(C)C1(OC(=O)c1ccco1)C(=O)CCl (stereo not given in full) the results were Tau fibril ThT 2%, VDR inhibitor 10%, Sfp PPTase inh 3%, Tau fluor cs -21% and Tau FP inhib -3%.
O=C1CCNc2cc3ccccc3cc21 was read as Tau fibril ThT -2%, VDR inhibitor inconclusive, Sfp PPTase inh 14%, PLK1 PBD block 21µM*, Tau fluor cs 4% and Tau FP inhib 7%.
Screening O=[N+]([O-])c1ccc(-c2cnc(SC(c3ccccc3)c3ccccc3)[nH]2)cc1 returned Tau fibril ThT inconclusive, VDR inhibitor -12%, Sfp PPTase inh 39%, PLK1 PBD block -16%, Tau fluor cs 4µM*[quencher] and Tau FP inhib inconclusive.
Screening COc1cccc(CNS(=O)(=O)c2ccc(S(=O)(=O)N3CCCC3)cc2)c1 returned Tau fibril ThT 0%, VDR inhibitor 4%, Sfp PPTase inh 10µM*, PLK1 PBD block -7%, Tau fluor cs 4% and Tau FP inhib 10%.
Cc1ccc(NC(=O)C(C)OC(=O)c2ccc(NC(=O)CC#N)cc2)cc1S(=O)(=O)N1CCOCC1 (stereo not given) was read as VDR inhibitor -14% and PLK1 PBD block -13%.
Screening Nc1nc(CSc2nc3ccccc3[nH]2)cs1 returned Tau fibril ThT inconclusive, VDR inhibitor 1%, Sfp PPTase inh 45µM*, PLK1 PBD block -29%, Tau fluor cs -16% and Tau FP inhib -8%.
For COCCn1c(NC(=S)NC(=O)C2CC2)cc(=O)[nH]c1=O the results were Tau fibril ThT -10%, VDR inhibitor inconclusive, Sfp PPTase inh 22µM*, PLK1 PBD block inconclusive, Tau fluor cs 0% and Tau FP inhib -5%.
Screening CC1=NN(c2ccccc2)C(=O)/C1=C\c1cc(C)n(-c2ccccc2)c1C returned Tau fibril ThT 7.9µM*, VDR inhibitor 7%, Sfp PPTase inh 9%, PLK1 PBD block 4%, Tau fluor cs -26% and Tau FP inhib -4%.
